Hits are enriched below; roughly 19% of the tested compounds scored in any of these assays.
TDP1 cell noCPT: qHTS for Inhibitors of human tyrosyl-DNA phosphodiesterase 1 (TDP1): qHTS in cells in absence of CPT; Potency, µM (titrated, usually from 46.2 µM), inactives show at the highest dose activity change, negative = growth inhibition, hits mostly inhibitors; DT40 Tdp1-/- hTDP1 cells, no CPT, ATP luminescence, 48 h; 420,000 tested, 15% active; further: potency means the concentration at half of the fitted maximal effect; nearly all actives have a fitted effect of over 55% in size
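Stably hTDP1-transfected Tdp1-null chicken DT40 cells were treated with library compounds minus camptothecin and grown for at least 48 hr at 37 °C, after which cellular ATP was quantified by luminescence.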
HT1080 IDH1KD tx: qHTS for induction of synthetic lethality in tumor cells producing 2HG: qHTS for the HT-1080-IDH1KD cell line; HT-1080 IDH1 knockdown viability, ATP luminescence, 48 h; Potency, µM (series often up to 46.1 µM), for the others: top-dose activity, negative = toxicity, usual class: cytotoxic; 360,000 tested, 2% active; AID 686971, 2013;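 further: potency means the concentration at half of the fitted maximal effect; 0% = DMSO wells and -100% = cell-free medium wells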
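Knockdown cells (IDH1KD HT-1080) received compounds 2 h after plating at 750 cells/well and were kept 48 h at 37 °C in 5% FBS RPMI. A CellTiter-Glo luminescence read gave % activity for curve fitting.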
IL1B secr inh: qHTS for Inhibitors of Inflammasome Signaling: IL-1-beta AlphaLISA Primary Screen; THP-1 LPS/ATP IL-1B secretion, AlphaLISA, 16 h; stronger effect = lower value; activity change, % at 57.5 µM; 360,000 tested, 4.7% active; in the data active means activity change below about -50%; inconclusive means mostly about -30% to -49%
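Secreted IL-1B measured by AlphaLISA bead assay after 16 h compound exposure of THP-1 cells; compounds (final up to 57.5 uM) added 1 h before LPS (250 ng/mL) and ATP (1.25 mM) stimulation; lower signal means less secretion.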
DT40 TDP1 CPT: qHTS for Inhibitors of human tyrosyl-DNA phosphodiesterase 1 (TDP1): qHTS in cells in presence of CPT. chicken DT40 Tdp1-/-;hTDP1 cells + 20 nM CPT, ATP luminescence, 48 h. Potency, µM (highest dose often 46.2 µM), inactives show top-dose activity change, negative = growth inhibition, hits mostly inhibitors. 420,000 tested, 12% active. AID 686979, 2013; further: potency means the concentration at half of the fitted maximal effect; nearly all actives have a fitted effect of over 55% in size
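Chicken DT40 Tdp1-/- cells complemented with human TDP1, 400 cells/well, exposed to compounds plus 20 nM camptothecin for at least 48 h at 37 C; viability read as ATP content by CellTiter-Glo luminescence.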
HT1080-NT tox: qHTS for induction of synthetic lethality in tumor cells producing 2HG: qHTS for the HT-1080-NT fibrosarcoma cell line; HT-1080-NT fibrosarcoma viability, CellTiter-Glo ATP luminescence, 48 h; Potency, µM (doses to about 46.1 µM), for the others: at the highest dose activity, negative = less viability, actives largely listed as cytotoxic; 360,000 tested, 1.6% active; AID 686970, 2013;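 further: NT is the 2HG producing partner of a matched IDH1 knockdown line; potency means the concentration at half of the fitted maximal effect; 0% = DMSO-treated cells and -100% = media-only wells without cells; nearly all actives have a fitted effect of over 55% in size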
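Read-out is CellTiter-Glo luminescence after 10 minutes at room temperature, following 48 hours' compound treatment of HT-1080-NT cells (750 cells/well, RPMI, 5% FBS, 37 degrees C).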
Numbers without * were called inactive; i = inactive; ? = inconclusive; / = no result given. Unless noted, the call rests on the fitted dose curve; in most records, active means well fitted curve in the direction sought with a large enough effect; inconclusive means small, poorly fitted or top-dose-only effect, or another doubt; inactive means no such curve, though single readings can be large; an effect the other way counts as inactive or inconclusive. Unless noted, on the % scale 0 is the no-effect control and ±100 the full control effect.

SMILES	TDP1 cell noCPT	HT1080 IDH1KD tx	IL1B secr inh	DT40 TDP1 CPT	HT1080-NT tox
CCN(CC)S(=O)(=O)c1ccc(C)c(NC(=O)CNCCN(C(C)C)C(C)C)c1	?	11%	8	-19%	2%
Cc1ccc(C(=O)N/N=C\c2ccc(-c3ccc(Cl)c(Cl)c3)o2)cn1	?	18µM*	?	?	16µM*
Cc1cc(C(=O)N2CCN(Cc3ccc4c(c3)OCO4)CC2)cs1	-17%	-3%	0	-8%	12%
CCCOc1ccc(CSC(=N)N)cc1C(=O)OC	?	-10%	-57*	?	-10%
O=C(COC(=O)c1oc2ccccc2c1COc1ccccc1)NCCN1C(=O)CSC1=O	-29%	6%	i	?	7%
COc1ccc(-c2sc3cc4c(cc3c2C#CC2(O)CCCCC2)OCO4)cc1	21µM*	-25%	-9	18µM*	-20%
Cc1cc(SCC#N)n2nc(C)c(-c3ccccc3)c2n1	-25%	-26%	-60*	-29%	-29%
CCC/C(=N\NC(=O)C1CCCC1)c1ccccc1	15%	12%	21	-3%	5%
O=C(Nc1nc2cc3c(cc2s1)OCCO3)C1=COCCO1	?	13µM*	-53*	23µM*	15µM*
CCOc1ccc2nc(N3CCN(C(=O)CS(=O)(=O)c4ccc(F)cc4)CC3)sc2c1	16µM*	/	/	15µM*	/
CCCCNc1c(-c2ccc(-c3cccc(Cl)c3)cc2)nc2ccccn12	?	?	-26	?	?
CC(OC(=O)CCN=C1NS(=O)(=O)c2ccccc21)C(=O)Nc1ccc(F)cc1 (configuration not stated)	-11%	1%	-10	-4%	-2%
CCOc1ccc(NC(=O)Cn2nnc(C(=O)Nc3ccc(OCC)cc3)c2N)cc1	-24%	/	/	4%	/
Cc1ccc(NC(=O)c2cnn3c2NC(=C2CC2)C=C3C(F)F)cc1	-24%	/	/	-13%	/
COc1ccc(C2C(C#N)=C(N)N(c3sc4c(c3C#N)CCCC4)C3=C2C(=O)CC(C)(C)C3)cc1 (configuration not stated)	?	-1%	-2	21µM*	2%
CC(=C\C(=O)O)/C(=C/c1ccc(C)o1)C(=O)O	21µM*	-17%	3	15µM*	0%
Fc1ccccc1COc1cccc(/C=N/n2cnnc2)c1	3%	4%	-7	-34%	-3%
COc1ccc(/C(C)=N/Nc2cccc(C(=O)O)c2)cc1OC	-2%	-2%	-1	0%	-2%
CO/C([O-])=N/c1c[n+](-c2ccc(Cl)cc2)no1	8%	14%	11	?	1%
CC(=O)Nc1ccc(NC(=O)C2Cc3c(-c4cccc(NC(C)=O)c4)ccnc3O2)cc1 (configuration not stated)	-14%	23%	-25	-13%	0%
C=CCc1cc(OC)ccc1OCCN1CC(C)OC(C)C1 (configuration not stated)	-8%	3%	2	-14%	-1%
CCOc1ccc(S(=O)(=O)Nc2ccc3c(c2)CCCN3S(=O)(=O)c2ccc(C)cc2)cc1	18µM*	/	/	?	/
CCOC(=O)C(C)On1c(-c2ccccc2)nc2ccc([N+](=O)[O-])cc21 (configuration not stated)	18µM*	-4%	-15	?	-2%
COc1ccc(-c2cnnc(N/N=C/c3ccc(O)cc3)n2)cc1	12µM*	-13%	?	?	-15%
O=C(COC(=O)CC1SC(N2CCCC2)=NC1=O)Nc1ccc(Br)cc1 (configuration not stated)	-12%	4%	18	-2%	2%
SMILES	TDP1 cell noCPT	HT1080 IDH1KD tx	IL1B secr inh	DT40 TDP1 CPT	HT1080-NT tox
CCOC(=O)c1c(C)oc2nc(C)nc(NCc3ccccc3Cl)c12	?	/	/	16µM*	/
CCOc1ccc(NC(=O)c2cc3c(-c4ccccc4F)nn(C)c3s2)cc1	-10%	/	/	?	/
COCCn1c(SCC(=O)Nc2cc(Cl)ccc2OC)nc2c([nH]c3ccccc32)c1=O	-10%	/	/	-19%	/
CSc1ccc(C2c3[nH]c4ccccc4c3CCN2C(=O)CCc2ccccc2)cc1 (configuration not stated)	-21%	/	/	-18%	/
CCCCc1c(O)nc(SCC(=O)c2ccccc2)n(-c2ccccc2OC)c1=O	8.2µM*	18%	/	-9%	6%
COc1ccc(/C=N/NC(=O)c2nnn(-c3nonc3N)c2CN(C)C2CCCCC2)cc1	14%	11%	8	6%	-2%
COc1ccc(OC)c(C2CC(c3ccccc3)=NN2C(=S)Nc2ccccc2)c1 (configuration not stated)	3.7µM*	?	34	3.7µM*	?
Cc1sc2ncnc(N3CCC(C(=O)Nc4nc(-c5cccs5)cs4)CC3)c2c1C	8.2µM*	2%	29	10µM*	0%
CC(C)(C)c1ccc(C(=O)N2CCN(CCNC(=O)C(=O)NCc3ccccc3)CC2)cc1	?	2%	-14	?	8%
CCN(CC)S(=O)(=O)c1ccc(/C=C/C(=O)OCC(=O)N(C)C)cc1	-5%	12%	-17	5%	19%
COc1ccc(CN(C)C(=O)C2CSC3(C)CCC(=O)N23)cc1OC (configuration not stated)	-9%	16%	-6	-5%	-5%
O=C(COC(=O)CNS(=O)(=O)c1ccc(Br)cc1Cl)Nc1ccc(N2CCOCC2)cc1	-18%	19%	0	3%	14%
CSc1cc(C)c(OCC(=O)Nc2c(C)nn(C)c2C)c(C)c1	?	-4%	0	15µM*	-6%
COc1ccc2c(c1)C(=O)C(=O)N2CCS(=O)(=O)c1ccccc1	2.3µM*	7%	-9	7.3µM*	-7%
Cc1cc2nc(C3CCCCC3)c(Cc3ccsc3)n2c(C)c1Br	?	?	70	?	?
CCN(CC)C(=O)C1=C(C)N(Cc2ccccc2)C(=O)C(CC(=O)NCc2cccc3ccccc23)C1 (configuration not stated)	18µM*	-3%	-21	?	-1%
COc1ccc(S(=O)(=O)N2CCOCC2)cc1NC(=O)CN1CCCC1	12%	11%	15	10%	9%
CC1CCCN(C(=O)C2CCN(S(=O)(=O)c3cccc4nonc34)CC2)C1 (configuration not stated)	-24%	9%	19	2%	5%
